Results on two molecules are retold here after PubChem BioAssay (NCATS).

The structures appear in SMILES notation. Inconclusive results are not listed. Calls of active or inactive are those of the source. Unless noted, calls come from the whole dose curve; as a rule, active = well fitted curve in the direction sought with a large enough effect; inconclusive = small, poorly fitted or top-dose-only effect, or another doubt; inactive = no such curve, though single readings can be large; an effect the other way counts as inactive or inconclusive.

Assay [1] deals with Luciferin 4-monooxygenase (Photinus pyralis) (UniProt P08659). The assay can be described thus: Biochemical firefly luciferase enzyme assay for NPC (AID 624030).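 Note: purified P. pyralis luciferase at 10 nM with luciferin and ATP substrate; nearly all actives have a fitted effect of over 70% in size.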 To be noted: purified P. pyralis luciferase, luminescence, 5 min; series mostly up to 58.6 µM. The procedure, abridged: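 Direct inhibition of firefly luciferase enzyme (10 nM final, 50 mM Tris Acetate) assessed by luminescence within 5 minutes. Percent activity scaled between DMSO and PTC124 positive control, with concentration-effect curves classified by fit quality and response.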

Assay [2] is described as follows: S16 Schwann cell viability assay (CellTiter-Glo assay) (AID 624031).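 Note: native untransfected S16 rat Schwann cells; cellular ATP luminescence as a viability measure; nearly all actives have a fitted effect of over 70% in size.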 The settings on record: S16 rat Schwann cells viability, 24 h; series mostly up to 57.5 µM. The essentials:
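Following overnight culture in 10% FBS DMEM, parental S16 rat Schwann cells are dosed for 24 h at 37 °C. Viability is read as CellTiter-Glo luminescence and expressed as % activity relative to DMSO (0%) and no-cell wells.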

Assay [3] in a line: S16 Schwann cell PMP22 intronic element firefly luciferase assay (AID 624032). Note: nearly all actives have a fitted effect of over 30% in size. Note: potency is the fitted concentration of half-maximal effect. The settings on record: S16 rat Schwann cells, PMP22 element FLuc, 24 h; series mostly up to 57.5 µM. The procedure, abridged:
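Luciferase reporter of PMP22 intronic-element expression in stably transfected S16 rat Schwann cells, read by ONE-Glo luminescence after 24 h compound exposure at 37 C. Activity scaled between DMSO (0%) and positive-control PTC124; concentration-effect curves quality-classified.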

Assay [4] can be described thus: S16 Schwann cell PMP22 intronic element beta-lactamase assay (AID 624044; calls by dose curve; note: nearly all actives have a fitted effect of over 15% in size). The settings on record: S16 rat Schwann cells, PMP22 element beta-lactamase FRET, 24 h; ratio activity, negative = inhibition: at 38.3 µM (top of the series) unless noted. The essentials: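 Rat S16 Schwann cells with beta-Lac driven by a PMP22 intronic element, compound-treated 24 h at 37 °C. LiveBLAzer FRET B/G read: 460 nm normalized to potassium clavulanate vs DMSO; 535 nm FRET as viability; concentration-effect curves classified.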

Another assay deals with 3D7. Nature of the assay: qHTS profiling for inhibitors of Plasmodium falciparum proliferation (AID 504749). Note: nearly all actives have a fitted effect of over 60% in size. Note: potency is the fitted concentration of half-maximal effect. To be noted: P. falciparum in erythrocytes, SYBR Green DNA, 72 h; series mostly up to 28.7 µM. The essentials: (§1)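 Three-day growth assay of blood-stage parasites in erythrocytes (0.3% parasitemia, 2.5% hematocrit) at 37 C, 5% CO2, quantified by SYBR Green DNA staining after overnight detergent lysis.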
On the technique in general: qHTS replaces the single test concentration by a dilution series.

A further assay concerns 7G8. The assay is described as above. The settings on record: P. falciparum in erythrocytes, SYBR Green DNA, 72 h; series mostly up to 12.8 µM. The essentials: as §1
In another assay the test system is AS120. Described as above. The settings on record: P. falciparum in erythrocytes, SYBR Green DNA, 72 h; series mostly up to 28.7 µM. The essentials:
as §1

For a further assay, the system named is ATS189. Described as above. The settings on record: P. falciparum in erythrocytes, SYBR Green DNA, 72 h; series mostly up to 28.7 µM. The procedure, abridged: as §1
The subject of a further assay is CP194. The assay is described as above. The settings on record: P. falciparum in erythrocytes, SYBR Green DNA, 72 h; series mostly up to 28.7 µM. The essentials: as §1
The next assay concerns CP201. Described as above. To be noted: P. falciparum in erythrocytes, SYBR Green DNA, 72 h; series mostly up to 28.7 µM. The procedure, abridged:
as §1

Another assay concerns CP203. Described as above. The settings on record: P. falciparum in erythrocytes, SYBR Green DNA, 72 h; series mostly up to 28.7 µM. The essentials:
as §1

For the next assay, the system named is CP237. The description is as above. The settings on record: P. falciparum in erythrocytes, SYBR Green DNA, 72 h; series mostly up to 28.7 µM. The procedure, abridged: as §1
The test system of a further assay is CP247. The assay is described as above. To be noted: P. falciparum in erythrocytes, SYBR Green DNA, 72 h; series mostly up to 28.7 µM. The essentials:
as §1

A further assay has as its system CP286. Described as above. To be noted: P. falciparum in erythrocytes, SYBR Green DNA, 72 h; series mostly up to 28.7 µM. The essentials: as §1
A further assay concerns CP297. The assay is described as above. The settings on record: P. falciparum in erythrocytes, SYBR Green DNA, 72 h; series mostly up to 28.7 µM. The essentials:
as §1

The test system of the next assay is CP315. The assay is described as above. The settings on record: P. falciparum in erythrocytes, SYBR Green DNA, 72 h; series mostly up to 28.7 µM. The procedure, abridged:
as §1

A further assay deals with DFO2036. The description is as above. To be noted: P. falciparum in erythrocytes, SYBR Green DNA, 72 h; series mostly up to 28.7 µM. The procedure, abridged: as §1
For the next assay, the system named is DIV14. Described as above. To be noted: P. falciparum in erythrocytes, SYBR Green DNA, 72 h; series mostly up to 28.7 µM. The essentials: as §1
The test system of another assay is HB3. Described as above. To be noted: P. falciparum in erythrocytes, SYBR Green DNA, 72 h; series mostly up to 28.7 µM. The essentials: as §1
The test system of the next assay is PC49. The assay is described as above. To be noted: P. falciparum in erythrocytes, SYBR Green DNA, 72 h; series mostly up to 28.7 µM. The essentials: as §1

Chain of Luciferin 4-monooxygenase (Photinus pyralis) (P08659 whole entry, looked up): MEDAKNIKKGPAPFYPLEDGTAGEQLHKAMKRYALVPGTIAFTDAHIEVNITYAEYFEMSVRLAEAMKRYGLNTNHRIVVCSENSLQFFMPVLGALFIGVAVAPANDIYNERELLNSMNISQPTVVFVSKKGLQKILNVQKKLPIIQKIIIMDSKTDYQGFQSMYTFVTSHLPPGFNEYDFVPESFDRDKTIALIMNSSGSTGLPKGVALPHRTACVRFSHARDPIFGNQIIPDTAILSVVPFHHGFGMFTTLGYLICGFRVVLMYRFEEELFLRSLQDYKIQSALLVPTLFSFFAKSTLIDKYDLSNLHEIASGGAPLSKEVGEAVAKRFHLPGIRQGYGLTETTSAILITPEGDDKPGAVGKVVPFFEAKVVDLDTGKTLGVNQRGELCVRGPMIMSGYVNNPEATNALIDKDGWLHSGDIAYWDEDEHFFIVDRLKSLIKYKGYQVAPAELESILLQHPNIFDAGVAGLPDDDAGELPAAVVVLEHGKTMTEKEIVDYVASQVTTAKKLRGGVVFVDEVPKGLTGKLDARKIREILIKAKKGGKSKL

Turning to `C[C@]12CC[C@H]3[C@@H](CCC4=CC(=O)CC[C@@]43C)[C@@H]1CC[C@@H]2O`, the Potency result (in assay [1]; in [2]; in assay [4]; with 3D7; in the assay on 7G8; in the assay on AS120) was “inactive” each time. In addition, the Potency result in the assay on ATS189, in the assay on CP194, in the assay with CP201, with CP203, in the assay on CP237 and in the assay on CP247 was “inactive” in each case. Also, the Potency entry in the assay with CP286, with CP297, in the assay on CP315, in the assay with DFO2036, in the assay with DIV14 and in the assay with HB3 was “inactive” throughout. In addition, in the assay on PC49, the Potency result was “inactive”. The Potency in assay [3] was 8.09 µM (active).

With `COc1ccc2c(c1OC)CN1CCc3cc4c(cc3[C@H]1C2)OCO4`, the Potency entry in assay [1], in assay [2], in assay [3] and in [4] was “inactive” each time. The Potency is 3.55 µM (active) in the assay on 7G8, 1.81 µM (active) in the assay on CP297, 3.61 µM (active) with CP315 and 2.56 µM (active) in the assay with DIV14.
